Assay outcomes: PubChem BioAssay, National Center for Advancing Translational Sciences (NCATS)
JMJD2A Tudor inh: inhibitors of human JMJD2A Tudor domain. Potency, µM (titrated, usually from 114 µM), for the others: at the top dose activity change, negative = inhibition, hits mostly inhibitors. AID 504339. AlphaScreen JMJD2A-Tudor / H3K4me3 peptide binding. actives 4.4% (n = 390,000). O75164; also: % is scaled to controls: 0 for no effect and ±100 for the full control effect; nearly all actives have a fitted effect of over 50% in size
ALOX12 inh: inhibitors of human 12S-lipoxygenase ALOX12 | purified 12hLO, xylenol orange hydroperoxide absorbance | P18054 | actives 1.1% (n = 580,000) | Potency, µM (highest dose often 108 µM), for the others: at the top dose activity change, negative = inhibition, usual class: inhibitors; also: % is scaled to controls: 0 for no effect and ±100 for the full control effect
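Purified human 12hLO (150 nM final) in 25 mM Hepes, 0.01% Triton X-100, pH 7.0 was preincubated 15 min at room temperature with compound. Then 40 uM arachidonic acid was added, 30 min. Hydroperoxide was read by Fe-XO absorbance ratio 573/405 nm.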
G9a inh: blocks human histone lysine methyltransferase G9a; Q96KQ7; G9a H3K9 monomethylation, AlphaScreen, 2 h; Potency, µM (titrated, usually from 102 µM), for inactives: top-dose activity, negative = inhibition, most hits filed as inhibitors; actives 8.8% (n = 350,000); AID 504332; also: % is scaled to controls: 0 for no effect and ±100 for the full control effect; nearly all actives have a fitted effect of over 75% in size
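AlphaScreen detection with an anti-monomethyl H3K9 antibody quantified product after a 2 h room-temperature reaction containing 500 nM biotinylated H3K9 peptide, 20 µM SAM and 20 nM enzyme, which had been preincubated 15 min with compound.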
HP1b chromo inh: HP1-beta chromodomain-methylated histone interaction inhibition | Potency, µM (titrated, usually from 114 µM), inactives show at the highest dose activity change, negative = inhibition, actives largely listed as inhibitors | P83916 | AlphaScreen HP1-beta / biotin-H3K9me3 peptide binding | AID 540317 | actives 0.56% (n = 390,000); also: nearly all actives have a fitted effect of over 70% in size
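AlphaScreen: HP1-beta (50 nM) preformed 30 min with biotin-H3(1-18)K9me3 peptide (50 nM) in PBS pH 7.4, 0.01% Tween-20. Compound added for 30 min at RT, then streptavidin donor/nickel chelate acceptor beads (10 ug/mL) for 30 min.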
BAZ2B block: inhibitors of human BAZ2B bromodomain; Q9UIF8; AlphaScreen BAZ2B-H3K14Ac peptide displacement; Potency, µM (series often up to 114 µM), for the others: top-dose activity change, negative = inhibition, actives largely listed as inhibitors; actives 4.4% (n = 360,000); also: % is scaled to controls: 0 for no effect and ±100 for the full control effect; nearly all actives have a fitted effect of over 60% in size
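Complex of BAZ2B and biotin-H3K14Ac (50 nM apiece) forms over 30 min at RT, then faces library compounds up to 110 uM for another 30 min; AlphaScreen beads added, 20 min dark incubation, luminescence read.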
PLK1 PBD block: inhibitors of human PLK1 polo-box domain binding | P53350 | Plk1 PBD binding of FITC phosphopeptide, fluorescence polarization | Potency, µM, inactives show max response, negative = inhibition, hits mostly inhibitors | actives 2.8% (n = 360,000) | AID 720504; also: series mostly up to about 57 µM; % is scaled to controls: 0 for no effect and ±100 for the full control effect; nearly all actives have a fitted effect of over 65% in size
An asterisk follows results filed as active; ? = inconclusive; nt = no result given; [ ] = another dose, or the depositor's remark. Most compounds without a hit are left out; they make up all but 9% or so of the library. Calls follow the shape of the dose curve; as a rule, active = well fitted curve in the direction sought with a large enough effect; inconclusive = small, poorly fitted or top-dose-only effect, or another doubt; inactive = no such curve, though single readings can be large; an effect the other way counts as inactive or inconclusive. Potency is read from the fitted curve at half-maximal effect.

SMILES	JMJD2A Tudor inh	ALOX12 inh	G9a inh	HP1b chromo inh	BAZ2B block	PLK1 PBD block
O=C1C=C(c2ccccc2)OC(c2ccccc2)O1 (configuration not stated)	14%	0%	?	81%	50µM*	-3%
Cn1c(-c2ccc(F)cc2)cnc1SCC(=O)Nc1ccccc1N1CCOCC1	-28%	0%	45µM*	18%	?	-7%
CS(=O)(=O)N(CC(=O)NCc1ccco1)c1ccc(OCc2ccccc2)cc1	?	-5%	nt	?	71µM*	-10%
O=C(OCC(=O)N1CCCCC1)c1c[nH]c(=O)[nH]c1=O	9%[11.4 µM]	?	-9%	-8%	-7%	-20%
COc1ccccc1OCCCOc1ccc(C)cc1Br	115%	-8%	265%	223%	159%	1%
COc1ccc(NC(=O)CCS(=O)(=O)c2cc3c4c(c2)CCN4C(=O)CC3)c(OC)c1	-16%	-20%	?	4%	-30%	nt
O=C1N=c2ccc([N+](=O)[O-])cc2=C1c1sc(=O)[nH]c1O	?	-10%	?	1%	0%	3.4µM*
CN(C)c1ccc(CNS(=O)(=O)c2ccc3c(c2)NC(=O)CS3)cc1	?	-3%	50µM*	-4%	?	-19%
CCc1ccc(OCCCCCn2ccnc2)cc1	2.5µM*	1.3µM*	10µM*	56µM*	50µM*	1%
CC1=N/C(=C/c2ccco2)C(=O)O1	?	-19%	28µM*	-1%	nt	-23%
CCOC(=O)c1c(N2C(=O)C=CC2=O)sc(C)c1C	20µM*	nt	?	?	?	5.3µM*
Cc1cc(=O)[nH]c(Nc2c(C)n(C)n(-c3ccccc3)c2=O)n1	1%	-1%	22%[12.7 µM]	15%	-5%	-8%
N#C/C(=C\c1ccccc1)C(=O)Nc1nncs1	2%	?	50µM*	35%	-20%	-7%
Cc1ccc(S(=O)(=O)N2CCOC23CCN(C(=O)c2ccc(Cl)cc2Cl)CC3)cc1	10%	?	nt	34%	-20%	1%
CCNc1cc(Cl)nc(SC)n1	13%[57.1 µM]	0%	86%[59 µM]	40%	-29%	-6%
O=c1[nH]c(=O)n(C2CC(O)C(CO)O2)cc1I (configuration not stated)	-8%	5%	nt	35%	nt	3%
Cc1ccccc1C(=O)Oc1cc(N)n(S(C)(=O)=O)n1	-8%	0%	-20%	40%	-17%	-22%
COc1cc(Nc2nc3ccccc3nc2NS(=O)(=O)c2ccc(NC(=O)c3ccc(C)c(OC)c3)cc2)cc(OC)c1	nt	-32%[57.4 µM]	nt	nt	nt	nt
COc1ccc(CCCC(=O)Nc2ccc(F)cc2)cc1	?	3%	9%[59 µM]	?	11%	21µM*
O=C1c2ccccc2C(=O)N1CCCc1cn(C[C@H]2CC[C@H](Cn3cc(CCCN4C(=O)c5ccccc5C4=O)nn3)O2)nn1	-10%	6%	nt	19%	nt	-16%
COc1ccc(OC)c(/C=N/NC(=O)CCN2CCN(C(c3ccccc3)c3ccccc3)CC2)c1	?	1%	10µM*	-17%	?	-10%
Cc1ccc(NC(=O)N[C@H]2C[C@@](O)(C(=O)N[C@H]3CCCNC3=O)C[C@@H](O)[C@@H]2O)cc1	nt	-8%[176 µM]	nt	nt	nt	nt
Cc1oc(-c2ccccc2)nc1Cn1nnc(C(=O)Nc2ccc3c(c2)OCCO3)c1N	nt	-21%	nt	nt	nt	nt
CCc1ccc2nc(NC(=O)C3CSC4(C)CCC(=O)N34)sc2c1 (configuration not stated)	-12%	-9%	28µM*	22%	-34%	-11%
CCCCn1nnnc1C(c1ccccc1)N1CCN(c2c(Cl)cncc2Cl)CC1 (configuration not stated)	nt	0%	nt	nt	nt	-5%
SMILES	JMJD2A Tudor inh	ALOX12 inh	G9a inh	HP1b chromo inh	BAZ2B block	PLK1 PBD block
Cc1cc(NCCCn2ccnc2)n2nc(-c3ccc(Cl)cc3)cc2n1	?	-1%	nt	4%	45µM*	-6%
COc1ccccc1CN1CCN(Cc2nc(-c3ccc(C)cc3)oc2C)CC1	?	6%	21%	17%	-33%	-3%
Cc1ccc(/C([O-])=C(/C(=S)NCc2ccco2)[n+]2ccccc2)cc1	nt	nt	2.5µM*	nt	-33%	nt
O=[N+]([O-])c1cc(CN2CCN(c3ccccc3)CC2)c(O)c2ncccc12	10µM*	?	?	18%	3.2µM*	-3%
COc1ccc(-c2noc(CCC(=O)NCC3CCCO3)n2)cc1 (configuration not stated)	2%	26%	nt	8%	4%	-3%
CCCN(CCC)C(=O)CSc1nc2ccccc2c(=O)n1Cc1ccco1	-30%	-12%	5%[59 µM]	10%	-13%	nt
CC(=O)Nc1ccc(SCC(=O)Nc2ccc3c(c2)OCCO3)cc1	-19%	-13%	nt	5%	nt	12µM*
COc1ccc(NC(=O)C2C3C=CC4(CN(Cc5cccnc5)C(=O)C24)O3)c(OC)c1 (configuration not stated)	-3%	-13%	-7%	66%	50µM*	-15%
CN(Cc1ccccc1)C(=O)c1coc(CN2CCN(c3ccccc3F)CC2)n1	nt	38%	nt	nt	nt	nt
O=C(O)c1ccc(/C=N/NC(=O)c2ccc(CN3c4cccc5cccc(c45)S3(=O)=O)cc2)cc1	?	-17%	-4%[59 µM]	-6%	50µM*	34µM*
CC(=O)Nc1ccc(S[C@@H](CCN2CC[C@H](O)CCC2=O)c2ccccc2)cc1	-6%	-23%	9%[0.501 µM]	50%	7%	13µM*
COc1ccc(CNC(=O)C[C@H]2C[C@H](C(=O)N3CCCCC3)[C@@]3(C)c4[nH]c5cc(-c6ccco6)ccc5c4CCN3C2=O)cc1OC	56µM*	-9%	nt	?	nt	-13%
CCN1C(=O)CC(C(=O)OC)=C1C	1%	6%	-26%	53%	3%	3%
CCc1ccc(OCCCC(=O)NCc2ccccc2)cc1	-27%[57.1 µM]	-7%	2%	?	-6%	27µM*
Cc1nnc(NC(=O)C2CCN(S(=O)(=O)c3cc([N+](=O)[O-])ccc3Cl)CC2)o1	10µM*	-28%	?	27%	16µM*	-3%
O=c1oc2ccccc2cc1-c1nc2c(s1)CCc1ccccc1-2	66%[57.1 µM]	?	-19%[59 µM]	87%[57 µM]	47%	15µM*
O=C1C2CCCCN2C(=O)N1CCCCN1CCN(c2cccc(Cl)c2)CC1 (configuration not stated)	-25%	4%	?	8%	-20%	-1%
CCCCn1nnnc1-c1nc2ccccc2[nH]c1=O	nt	-14%	nt	nt	nt	-8%
Cc1ccccc1-c1nnc(C2CCN(S(=O)(=O)c3ccc(Cl)cc3)CC2)o1	1%	1%	7.9µM*	39%	-6%	nt
Cc1cc(C)c(-c2cc(NC(=O)COC(=O)c3ccc(C#N)cc3)n(-c3ccccc3)n2)cc1C	-11%	-21%	32µM*	28%	-33%	0%
Cn1cnc([N+](=O)[O-])c1Oc1ccc2ccccc2c1	-24%	-23%	50µM*	23%	-7%	?
